CYP2C19 inh = inhibitors of human CYP2C19; P33261; inhibition, % at 5 µM; AID 778; hit rate 21% among 96,000; CYP2C19 Supersomes, luciferin-H EGE luminescence, 30 min;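 active = CYP2C19 inhibition above a set limit at 5 µM in the primary screen, cut at about 50% in these data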;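 note: plate controls were negative control wells for no effect and 2.5 mM tranylcypromine positive control for full effect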
PostGolgi ctrl = inhibits growth of the yeast control strain | efflux-deficient yeast background strain, growth absorbance A615, 16 h | inhibition, % at 10 µM | hit rate 5% among 98,000 | AID 738
PostGolgi yeast = growth inhibition of a yeast mutant, post-Golgi transport screen | post-Golgi transport phenotypic cell assay | inhibition, % at 10 µM | hit rate 0.9% among 98,000;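 note: yeast cells grown in 1536-well plates; yeast grown about 18 h at 30C before absorbance read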
CYP2C9 inhib = blocks human cytochrome P450 2C9 | P11712 | CYP2C9 Supersomes, luciferin-H conversion, luminescence | inhibition, % at 5 µM | hit rate 20% among 96,000;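 active = blocking of liver enzyme CYP2C9 beyond about 50% at 5 µM, limit read from the data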
Target sequence (P11712 whole entry, looked up): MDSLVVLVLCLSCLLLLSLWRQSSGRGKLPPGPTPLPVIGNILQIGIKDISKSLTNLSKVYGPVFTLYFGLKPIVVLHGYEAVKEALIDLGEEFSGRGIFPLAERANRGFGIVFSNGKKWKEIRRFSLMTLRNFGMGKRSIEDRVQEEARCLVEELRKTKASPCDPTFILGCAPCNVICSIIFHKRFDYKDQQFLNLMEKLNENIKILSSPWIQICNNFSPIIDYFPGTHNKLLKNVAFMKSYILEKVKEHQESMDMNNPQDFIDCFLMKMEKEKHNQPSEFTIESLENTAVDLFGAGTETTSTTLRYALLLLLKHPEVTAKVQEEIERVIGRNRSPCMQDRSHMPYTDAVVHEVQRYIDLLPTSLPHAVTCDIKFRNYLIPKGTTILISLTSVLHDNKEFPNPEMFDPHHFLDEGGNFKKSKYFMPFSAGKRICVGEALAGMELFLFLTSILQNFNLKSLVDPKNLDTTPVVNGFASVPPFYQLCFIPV
CYP2C9 activ = CYP2C9 (human) activation; P11712; recombinant CYP2C9, luciferin-H conversion, luminescence; hits give high values; factor 1 = untreated enzyme, 0 = blocked; activation factor at 5 µM; hit rate 1.4% among 96,000; AID 1024;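 active = activation factor of 2 or more for CYP2C9 at a 5 µM dose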;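 note: 0 = sulfaphenazole-blocked wells and 1 = vehicle-only wells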
CYP2C19 act = increases human CYP2C19 enzyme activity; 96,000 tested, under 10 active; activation factor at 5 µM; recombinant CYP2C19, luciferin-H EGE luminescence; hits give high values; 0 = fully inhibited enzyme, 1 = untreated enzyme;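 active = activation factor of at least 2 at 5 µM in the primary screen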;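 note: 0 = wells with 2.5 mM tranylcypromine and 1 = vehicle-only wells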
Starred values were filed as active, the others as inactive; . = no result given. Most compounds without a hit are left out; they make up all but 32% or so of the library. Cut-off read from the data, not from the text of the source, unless noted: active = inhibition above about 30%; inactive = the rest.

SMILES | CYP2C19 inh | PostGolgi ctrl | PostGolgi yeast | CYP2C9 inhib | CYP2C9 activ | CYP2C19 act
COc1cc(C(=O)OCCN2CCOCC2)cc(OC)c1OC | 9.0 | 7.8 | 2.7 | -0.5 | 1 | 0.9
OC(COc1ccc2c(c1)CCC2)Cn1cnc2ccccc21 (stereo not drawn) | 10.1 | 2.5 | 0.3 | 8.7 | 0.9 | 0.9
CCCC(=O)c1ccc(-c2ccccc2)cc1 | 19.4 | -2.0 | 5.1 | 18.0 | 0.8 | 0.8
CCOC(=O)c1c(C)n(CC(O)c2ccccc2)c2ccc(O)cc12 (stereo not drawn) | 63.8* | 2.2 | 8.5 | 59.7* | 0.4 | 0.4
COc1ccc2c(c1OC)C(=O)N(C(C)C(=O)O)C2=O (stereo not drawn) | -8.5 | 2.8 | 4.1 | -3.5 | 1 | 1.1
Cc1ccc(-c2cc(-c3cccs3)[nH]n2)c(O)c1 | 19.4 | 24.6 | -7.3 | 37.3 | 0.6 | 0.8
CC(=O)OCc1c(COC(C)=O)[n+](=O)c2ccccc2n1[O-] | 9.0 | -0.9 | 9.8 | 6.1 | 0.9 | 0.9
Cc1cc(N2C(=O)C(=O)/C(=C(/O)c3ccc(F)cc3)C2c2ccc(Cl)cc2)no1 (stereo not drawn) | 3.3 | 9.3 | -2.4 | 56.7* | 0.4 | 1
O=C(CCCSc1nc2ccccc2[nH]1)N1CCN(c2ccc([N+](=O)[O-])cc2)CC1 | 32.6 | 31.9* | -3.8 | -70.1 | 1.7 | 0.7
CC(=O)Nc1ccc(C(=S)NCc2ccco2)cc1 | 32.8 | -7.0 | 12.0 | 12.7 | 0.9 | 0.7
Cc1cc(NC(=O)C2C3C=CC(C3)C2C(=O)O)no1 (stereo not drawn) | 1.0 | 0.8 | -0.7 | -17.0 | 1.2 | 1
Cc1cc2ccccc2c(=O)n1CC(=O)Nc1ccc2c(c1)OCCO2 | 55.7* | -0.6 | -4.8 | 62.9* | 0.4 | 0.4
Cc1noc(C)c1CSc1nnc2scc(-c3ccc(Cl)cc3)n12 | 8.4 | 1.1 | 1.8 | -10.6 | 1.1 | 0.9
Cc1ccc(Sc2nc(-c3ccccc3)nnc2C(F)(F)F)cc1 | -8.0 | 6.6 | 9.4 | 23.2 | 0.8 | 1.1
Cc1ccsc1/C=C1\CCc2ccccc2C1=O | 92.9* | 14.3 | 3.0 | 87.4* | 0.1 | 0.1
CCS(=O)(=O)N1CCN(c2ccc([N+](=O)[O-])c(NC(C)c3ccccc3)c2)CC1 (stereo not drawn) | 51.2* | 43.9* | 10.2 | 65.6* | 0.3 | 0.5
CC1(C)SC(=S)N(/N=C/c2ccc(O)cc2)C1N(O)C(=O)Nc1ccc([N+](=O)[O-])cc1 (stereo not drawn) | 26.6 | 10.8 | 3.0 | 66.1* | 0.3 | 0.7
CCn1c(CCn2ccnc2C)n[nH]c1=S | -3.2 | 37.9* | -4.5 | -29.4 | 1.3 | 1
CCc1nc(N)c(C#N)c(-c2ccc(OC)c(OC)c2)c1C | -5.2 | 16.6 | 7.9 | -10.9 | 1.1 | 1.1
Cc1nn(Cc2ccccc2)c(C)c1NC(=O)c1noc2c1CCc1ccccc1-2 | 37.7 | 17.6 | -10.8 | 61.2* | 0.4 | 0.6
COc1cccc(-c2noc(Cn3nc(C)c([N+](=O)[O-])c3C)n2)c1 | 55.5* | -2.5 | -7.3 | 31.1 | 0.7 | 0.4
CCCCNC(=O)COC(=O)c1cc(S(=O)(=O)N2CCCCCC2)ccc1OC | 55.4* | 6.6 | -1.5 | 47.8 | 0.5 | 0.4
CCCc1c(CC)c(=N)c2ccccc2n1C | -8.5 | 2.9 | -2.6 | 11.6 | 0.9 | 1.1
Cc1ccc(CNC(=O)C2CCN(S(=O)(=O)c3cnc[nH]3)CC2)cc1 | 15.9 | -1.7 | 22.7 | 89.7* | 0.1 | 0.8
CSc1nnc(-c2ccc(S(=O)(=O)N3CCOCC3)cc2)n1CC1CCCO1 (stereo not drawn) | 16.3 | 27.8 | -3.7 | 24.0 | 0.8 | 0.8
SMILES | CYP2C19 inh | PostGolgi ctrl | PostGolgi yeast | CYP2C9 inhib | CYP2C9 activ | CYP2C19 act
Cc1sc(CO)c(Sc2ccccc2)c1C(=O)O | . | 34.0* | 0.7 | . | . | .
Cc1cc2cc(C(c3nnnn3Cc3ccccc3)N3CCc4ccccc43)c(=O)[nH]c2cc1C (stereo not drawn) | 33.4 | 1.7 | 6.9 | 67.6* | 0.3 | 0.7
CCN(CC)S(=O)(=O)c1ccc(NC(=O)COC(=O)c2ccc(Br)o2)cc1 | 20.8 | 25.7 | -5.4 | 67.2* | 0.3 | 0.8
Cc1cc(NC(=O)COC(=O)c2n[nH]c3ccccc23)no1 | 18.3 | 7.6 | -6.0 | 10.3 | 0.9 | 0.8
CCc1ccc2oc(-c3cc(N)cc(C)c3O)nc2c1 | 95.1* | 21.6 | -3.9 | 93.7* | 0.1 | 0
Cc1cccc(C)c1NC(=O)C(C)c1ccc(-c2ccccc2)c(F)c1 (stereo not drawn) | 5.2 | 26.4 | 6.3 | 82.5* | 0.2 | 0.9
COc1ccccc1OCCn1cc(C(=O)c2ccco2)c2ccccc21 | 24.7 | 25.2 | 35.2* | 84.4* | 0.2 | 0.8
O=C(COc1ccccc1)Nc1ccc2c(c1)nc1n2CCSC1 | -8.3 | 5.9 | -6.5 | 17.2 | 0.8 | 1.1
O=C(O)[C@H](Cc1ccccc1)NC(=O)N1CCOCC1 | -4.1 | 10.7 | 13.6 | -7.3 | 1.1 | 1
COc1ccc(CNC(=O)C2CCCN(S(=O)(=O)c3cnc[nH]3)C2)cc1 (stereo not drawn) | 77.6* | 23.5 | -6.0 | 46.3 | 0.5 | 0.2
COC(=O)c1ccccc1NC(=O)CSc1n[nH]c(CC(C)C)n1 | 86.3* | 11.9 | -6.7 | -49.7 | 1.5 | 0.1
CCN(CC)Cc1c(CC(C)C)oc(C)c1C(=O)O | -8.9 | 1.2 | -3.0 | -16.2 | 1.2 | 1.1
C=CCn1c2ccccc2c2nnc(SCCCn3c(=O)[nH]c4ccccc43)nc21 | 74.8* | 25.8 | -17.0 | 75.6* | 0.2 | 0.3
CCOC(=O)c1ccccc1OCc1cc(/C=N/n2cncn2)ccc1OC | . | 3.0 | 2.1 | . | . | .
O=C(NCc1ccncc1)C1CCCCC1 | 11.9 | 7.8 | -2.9 | 41.8 | 0.6 | 0.9
c1cc2c(cc1Oc1nc(N3CCOCC3)nc(N3CCOCC3)n1)OCO2 | -5.3 | 2.2 | 6.0 | -11.0 | 1.1 | 1.1
O=C1OCC2=C1C(c1ccc(F)cc1)Sc1ccccc1N2 (stereo not drawn) | 76.6* | -7.2 | 93.6* | 75.2* | 0.2 | 0.2
O=C(Nc1cnn(Cc2ccc(Cl)cc2Cl)c1)c1cc(-c2cccs2)on1 | 3.3 | -1.4 | 1.4 | 0.9 | 1 | 1
O=C(CSc1nn(-c2ccc(Cl)cc2)c(=S)s1)N1CCN(C(=O)c2ccco2)CC1 | 16.0 | 51.8* | -42.4 | 35.3 | 0.6 | 0.8

Screening data from PubChem BioAssay.
